# Measured values: PubChem BioAssay AID1347414 (National Center for Advancing Translational Sciences (NCATS), 2020)
# Inconclusive results are not listed. Unmarked numbers belong to inactive results. The source made the active and inactive calls. The call rests on the fitted dose curve; in most records, active means well fitted inhibition curve with a large enough effect; inconclusive means small, poorly fitted or top-dose-only effect; inactive means no such curve, though single readings can be large or run the other way.
# Assay: qHTS to identify inhibitors of the type 1 interferon - major histocompatibility complex class I in skeletal muscle: Secondary screen by immunofluorescence; further: nearly all actives have a fitted effect of over 70% in size;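 on activity change, negative = inhibition: digitonin at 100 µM served as the cytotoxic control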
# Conditions: C25cl48 myoblasts, IFN-b induced HLA-ABC immunofluorescence, 24 h, Viability; series mostly up to 49.8 µM; activity change, negative = inhibition: at the top concentration
# Outline: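 HLA-ABC immunofluorescence, with nuclear and cell-body stains, was quantified by laser scanning cytometry. Read-out followed 24 h of IFN-beta (4.0 ng/ml) stimulation of C25cl48 human myoblasts with compounds titrated 1:3 over 11 points from 50 uM, with ruxolitinib as inhibitor control.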
# On the % scale 0 is the no-effect control and ±100 the full control effect; potency means the concentration at half of the fitted maximal effect.
SMILES,"activity change, negative = inhibition [%]",Potency
CC1(C)CC(=O)c2c(C(F)(F)F)nn(-c3ccc(C(N)=O)c(NC4CCC(O)CC4)c3)c2C1 (stereo unspecified),-7.44,–
Cc1cc(Nc2cc(CN3CCOCC3)c3nc(C)c(Cc4ccc(Cl)cc4F)n3n2)n[nH]1,–,20.5 µM (active)
Cc1ccc(NC(=O)NCc2ccc3c(c2)CN(C2CCC(=O)NC2=O)C3=O)cc1Cl (stereo unspecified),9.81,–
OCCCNc1cc(-c2ccnc(Nc3cccc(Cl)c3)n2)ccn1,3.83,–
Cc1ncc(-c2ccnc(Nc3ccc(S(C)(=O)=O)cc3)n2)n1C(C)C,0.722,–
Fc1ccc(CNc2ncnc3ccc(F)cc23)cc1,8.45,–
CCc1cnn2c(NCc3ccc[n+]([O-])c3)cc(N3CCCC[C@H]3CCO)nc12,1.64,–
COc1cc2c(cc1-c1c(C)noc1C)ncc1[nH]c(=O)n([C@H](C)c3ccccn3)c12,10.5,–
C1=C/COCc2cc(ccc2OCCN2CCCC2)Nc2nccc(n2)-c2cccc(c2)COC/1,–,11.5 µM (active)
CC(C)c1cc(CNc2nc(Nc3cc(C4CC4)[nH]n3)cc(N3CCN(C)CC3)n2)on1,-19.3,–
CCC(=C/[C@H](C)C/C=C/C(C)=C/[C@@H](C)C(=O)[C@@H](C)[C@H](O)[C@@H](C)C/C(C)=C/C(=O)O)/C=C/[C@@H]1OC(=O)C=C[C@@H]1C,3.28,–
O=C(NC1CCNCC1)c1[nH]ncc1NC(=O)c1c(Cl)cccc1Cl,8.03,–
CC[C@H](CC#N)OC(=O)N[C@@H](C)c1cccc(NC(=O)Nc2ccc(-c3cnco3)c(OC)c2)c1,-3.25,–
CN1CCN(c2cccc(Nc3nc4c(-c5ccc(S(C)(=O)=O)cc5)cccn4n3)c2)CC1,-24.5,–
COc1cccc(-c2cc(F)ccc2[C@H]2Cc3nc(N)nc(C)c3C(=O)N2)n1,-5.61,–
CN1CC[C@H](c2c(O)cc(O)c3c(=O)cc(-c4ccccc4Cl)oc23)[C@H](O)C1,-1.82,–
CC(C)c1c(-c2ccccc2)nc2c(C#N)c[nH]n2c1=O,7.47,–
C/C=C1\NC(=O)[C@H]2CSSCCC=C[C@H](CC(=O)N[C@H](C(C)C)C(=O)N2)OC(=O)[C@H](C(C)C)NC1=O,–,8.14 µM (active)

SMILES,"activity change, negative = inhibition [%]",Potency
CC(C)CC(=O)Nc1n[nH]c2c1CN(C(=O)C1CCN(C)CC1)C2(C)C,-4.69,–
COc1cccc2c1C(=O)c1c(O)c3c(c(O)c1C2=O)C[C@@](O)(C(=O)CO)C[C@@H]3O[C@H]1C[C@H](N)[C@H](OC2CCCCO2)[C@H](C)O1 (stereo partly specified),4.58,–
CC(C)c1cc(C(=O)N2Cc3ccc(CN4CCN(C)CC4)cc3C2)c(O)cc1O,18.5,–
CCNC(=O)c1noc(-c2cc(C(C)C)c(O)cc2O)c1-c1ccc(CN2CCOCC2)cc1,23.3,–
O=C(/C=C/c1ccc2ccc(C(F)(F)F)cc2n1)c1ccncc1,–,3.64 µM (active)
CC(C)[C@H](C(=O)Nc1ccc(C(=O)NO)cc1)c1ccccc1,-1.44,–
O=C1Nc2ccccc2C1(c1ccc(O)cc1)c1ccc(O)cc1,6.86,–
CN(c1ncccc1CNc1nc(Nc2ccc3c(c2)CC(=O)N3)ncc1C(F)(F)F)S(C)(=O)=O,-17.6,–
CC(=O)c1ccc2c(c1)c1cc(C(C)=O)ccc1n2CCNC(C)C,3.4,–
C=CC(=O)N1CC/C(=C\c2ccc(F)c([N+](=O)[O-])c2)C(=O)/C(=C/c2ccc(F)c([N+](=O)[O-])c2)C1,–,0.408 µM (active)
Cc1cc(Nc2cc(NC(=O)c3c(Cl)cccc3Cl)ccn2)nc(N)n1,-8.56,–
CC(C)c1cnn2c(NCc3ccccc3)cc(N[C@@H](CO)[C@H](O)CO)nc12,9.25,–
O=[N+]([O-])c1ccc2c(c1)S(=O)(=O)C=C2,–,5.14 µM (active)
Cc1cc2c(cc1CC(=O)c1sccc1S(=O)(=O)Nc1onc(C)c1Cl)OCO2,2.91,–
O=C(/C=C/C#Cc1cccc(NS(=O)(=O)c2ccccc2)c1)NO,-5.42,–
CC(/C=C/C(=O)NO)=C\[C@@H](C)C(=O)c1ccc(N(C)C)cc1,-16.9,–
CC(C)(C)c1nc2c3cc[nH]c(=O)c3c3cc(F)ccc3c2[nH]1,-15.7,–
O=C(Nc1nc2cccc(-c3ccc(CN4CCS(=O)(=O)CC4)cc3)n2n1)C1CC1,-6.56,–
